Data from a collection of fitness landscapes (doi:10.1126/science.1257360).
Over roughly 140,000 sequences, “enrichment ratio after two sorts for PhoP signalling” has its median near 0; the highest 2% begin near 11. This excerpt belongs to a sample that is enriched for the highest values.

B1: PhoQ; a variant is named by its letters at X, in order, P23837 (parent)
chain: MKKLLRLFFPLSLRVRFLLATAAVVLVLSLAYGMVALIGYSVSFDKTTFRLLRGESNLFYTLAKWENNKLHVELPENIDKQSPTMTLIYDENGQLLWAQRDVPWLMKMIQPDWLKSNGFHEIEADVNDTSLLLSGDHSIQQQLQEVREDDDDAEMTHSVAVNVYPATSRMPKLTIVVVDTIPVELKSSYMVWSWFIYVLSANLLLVIPLLWVAAWWSLRPIEALAKEVRELEEHNRELLNPATTRELTSLVRNLNRLLKSERERYDKYRTTLTDLTHSLKTPLXXLQXXLRSLRSEKMSVSDAEPVMLEQISRISQQIGYYLHRASMRGGTLLSRELHPVAPLLDNLTSALNKVYQRKGVNISLDISPEISFVGEQNDFVEVMGNVLDNACKYCLEFVEISARQTDEHLYIVVEDDGPGIPLSKREVIFDRGQRVDTLRPGQGVGLAVAREITEQYEGKIVAGESMLGGARMEVIFGRQHSAPKDE

Variants of: B1
Experiment: enrichment ratio after two sorts for PhoP signalling (ratio (wild type AVST 3.29)); higher = more functional
Conditions: with PhoP (E. coli)
ELHR gave an enrichment ratio of at most 0.25. RESM was tested, and the enrichment ratio was at most 0.25. With NKRK the enrichment ratio was at most 0.25. Work on MWRP yielded an enrichment ratio of at most 0.25. Work on GFQI yielded an enrichment ratio of at most 0.25. NFAP was tested, and the enrichment ratio was at most 0.25. QSGM showed an enrichment ratio of 21.6. For QSGD, the enrichment ratio was at most 0.25. In the case of QSWI, the enrichment ratio is reported as 21.7. QSCK showed an enrichment ratio of at most 0.25. QRWA showed an enrichment ratio of at most 0.25. In the case of QSRM, the enrichment ratio is reported as at most 0.25. With QPWA the enrichment ratio was at most 0.25. Variant QSTH has an enrichment ratio of at most 0.25. Variant QSLA has an enrichment ratio of at most 0.25. Work on QSPM yielded an enrichment ratio of at most 0.25. QSWA was tested, and the enrichment ratio was 14.9. Variant QSWM has an enrichment ratio of 11.9. For WMFH, the enrichment ratio was at most 0.25. In the case of WHID, the enrichment ratio is reported as at most 0.25. WSCR gave an enrichment ratio of at most 0.25. Work on TVMI yielded an enrichment ratio of 1.87. WGFP was tested, and the enrichment ratio was at most 0.25. For HKEM, the enrichment ratio was at most 0.25. ESDT gave an enrichment ratio of at most 0.25. Work on QSWY yielded an enrichment ratio of 7.32. QSHP showed an enrichment ratio of at most 0.25. In the case of QENM, the enrichment ratio is reported as at most 0.25. For QSNM, the enrichment ratio was 13.1. Work on QSTD yielded an enrichment ratio of at most 0.25. QSDY gave an enrichment ratio of 14.5. QSHQ showed an enrichment ratio of 22.4. With QYWG the enrichment ratio was 16.3. With QYMG the enrichment ratio was at most 0.25. KSDY was tested, and the enrichment ratio was at most 0.25. With QYWI the enrichment ratio was at most 0.25. Work on KSNM yielded an enrichment ratio of at most 0.25. HQNG gave an enrichment ratio of at most 0.25. Variant FDDI has an enrichment ratio of at most 0.25. SMYF showed an enrichment ratio of at most 0.25. Variant YYYI has an enrichment ratio of at most 0.25. In the case of FAGN, the enrichment ratio is reported as at most 0.25. With ICGK the enrichment ratio was at most 0.25. Variant IRTW has an enrichment ratio of at most 0.25. QGDM was tested, and the enrichment ratio was 27.5. Work on QVHC yielded an enrichment ratio of at most 0.25. With QGGM the enrichment ratio was 4.35. With QLHC the enrichment ratio was 21.3. In the case of KSDM, the enrichment ratio is reported as at most 0.25. QSDM showed an enrichment ratio of 13.7. In the case of QPDM, the enrichment ratio is reported as at most 0.25. FFDM showed an enrichment ratio of at most 0.25. QRHC was tested, and the enrichment ratio was at most 0.25. QPWD gave an enrichment ratio of at most 0.25. In the case of QSWD, the enrichment ratio is reported as 22.4. QRWD was tested, and the enrichment ratio was at most 0.25. Variant WGMH has an enrichment ratio of at most 0.25. ANRC showed an enrichment ratio of at most 0.25. KGAG gave an enrichment ratio of at most 0.25. TIPQ showed an enrichment ratio of at most 0.25. PTHR gave an enrichment ratio of at most 0.25. MGAL gave an enrichment ratio of 15.5. With QRAL the enrichment ratio was at most 0.25. NGAL was tested, and the enrichment ratio was at most 0.25. For GGAL, the enrichment ratio was 4.27. In the case of MEAL, the enrichment ratio is reported as 8.16. TAAL gave an enrichment ratio of 11.4. Variant NEAL has an enrichment ratio of at most 0.25. For KAAL, the enrichment ratio was 1.81. Work on RGAL yielded an enrichment ratio of 0.701. Work on NAAL yielded an enrichment ratio of at most 0.25. TGAL gave an enrichment ratio of 15.9. Work on TEAL yielded an enrichment ratio of 14.7. For EAAP, the enrichment ratio was at most 0.25. In the case of LSEF, the enrichment ratio is reported as at most 0.25. Work on DGFG yielded an enrichment ratio of at most 0.25. In the case of EQRH, the enrichment ratio is reported as at most 0.25. With KHEV the enrichment ratio was at most 0.25. With INFP the enrichment ratio was at most 0.25. TDLE gave an enrichment ratio of at most 0.25. For NRFY, the enrichment ratio was at most 0.25. VSYR was tested, and the enrichment ratio was at most 0.25. PTNE showed an enrichment ratio of at most 0.25. FSIC gave an enrichment ratio of at most 0.25.
